Bioassay records from PubChem.
An excerpt weighted towards active compounds, which were near 3.6% of everything screened.
mHTT-CaM PPI inh: mutant huntingtin-calmodulin interaction inhibitors – biochemical, AlphaScreen, primary screen. actives 3.6% (n = 190,000). P42858. AID 1671202, 2021. inhibition, % at 15 µM. AlphaScreen His-mHTT/GST-CaM binding, luminescence;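 also: 0% = both proteins with DMSO and 100% = one protein alone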
Pf apPOL inh: Pf-apPOL inhibitors, biochemical, fluorescence; Plasmodium falciparum apicoplast DNA polymerase (apPOL); Recombinant Pf-apPOL, molecular beacon fluorescence, 1.5 h; inhibition, % at 10 µM; actives 0.25% (n = 210,000)
* marks the source's active call; other numbers are inactive results. Rule as the data show it: active = inhibition above about 50%; inactive = the rest.

Results for COc1ccc([C@H]2C[C@@H](O)[C@H](n3cc(COC(=O)c4ccccc4)nn3)CN2Cc2cccs2)cc1 ?
mHTT-CaM PPI inh: -1; Pf apPOL inh: 9

How did CCNC(=O)c1nc(-c2ccc(C)cc2)n2c1CCCCC2 do in these assays?
mHTT-CaM PPI inh: 7; Pf apPOL inh: -16

How did Clc1ccc(C2CC(c3ccc(I)cc3)Nc3nnnn32)cc1 (configuration not stated) do in these assays?
mHTT-CaM PPI inh: 23; Pf apPOL inh: 4

How did Cc1cc(C)n(-c2nn3c(=O)c4ccccc4nc3c3ccccc23)n1 do in these assays?
mHTT-CaM PPI inh: -9; Pf apPOL inh: 12

Results for COc1cc(C2C(C#N)=C(N)Oc3n[nH]c(C(F)(F)F)c32)cc(OC)c1OC (configuration not stated) ?
mHTT-CaM PPI inh: 7; Pf apPOL inh: 0

How did O=C(Nc1ccccc1Br)c1cc2ccccc2oc1=O do in these assays?
mHTT-CaM PPI inh: -4; Pf apPOL inh: -29

How did CC(C)C[C@@H](CO)N(Cc1ccccc1)S(=O)(=O)N(Cc1ccccc1)[C@H](CO)CC(C)C do in these assays?
mHTT-CaM PPI inh: 93*; Pf apPOL inh: -2

What do the screens show for `CCCCOc1ccc(C(=O)Nc2ccc(N3CCCC3=O)cc2)cc1`?
mHTT-CaM PPI inh: 88*; Pf apPOL inh: 3

Results for Cc1ccc(SCCN2CCN(CCc3ccccc3)CCC2=O)cc1 ?
mHTT-CaM PPI inh: 34; Pf apPOL inh: -2

How did O=C(Cn1c(=O)n(Cc2cccnc2)c(=O)c2ncccc21)c1ccc2c(c1)CCCC2 do in these assays?
mHTT-CaM PPI inh: 25; Pf apPOL inh: -21

What do the screens show for `Cc1c(Cl)cccc1S(=O)(=O)NCCC1CCN(C(=O)c2ccc(F)cc2)CC1`?
mHTT-CaM PPI inh: 51*; Pf apPOL inh: -2

Results for COc1ccc(Oc2cncnc2-c2ccc(OCc3ccccc3)cc2O)cc1 ?
mHTT-CaM PPI inh: 0; Pf apPOL inh: 4

Results for O=C(CN1C2=NCCN2c2ccccc21)c1ccccc1 ?
mHTT-CaM PPI inh: -2; Pf apPOL inh: -6

Results for COc1cc(C2Oc3ccccc3C3CC(c4cccs4)=NN32)cc(OC)c1O (configuration not stated) ?
mHTT-CaM PPI inh: 47; Pf apPOL inh: 8

What do the screens show for `CCOc1ccc(/C=C2\N=C(c3cc([N+](=O)[O-])cc([N+](=O)[O-])c3)OC2=O)cc1`?
mHTT-CaM PPI inh: 56*; Pf apPOL inh: 0

How did COc1cc(/C=C2\SC(=Nc3ccccc3)NC2=O)cc(OC)c1O do in these assays?
mHTT-CaM PPI inh: 74*; Pf apPOL inh: 12

Results for O=[N+]([O-])c1ccc(S(=O)(=O)N2CC3C4C=CC(C4)C3C2)cc1 (configuration not stated) ?
mHTT-CaM PPI inh: 4; Pf apPOL inh: 8

How did CC(=O)NC1=NC(=O)/C(=C/c2ccc(F)cc2)S1 do in these assays?
mHTT-CaM PPI inh: -6; Pf apPOL inh: -4

What do the screens show for `O=C(CN1C(=O)/C(=C/c2cccc(Cl)c2)Sc2ccccc21)NC1CCCC1`?
mHTT-CaM PPI inh: -3; Pf apPOL inh: 2

How did CC1CCN(S(=O)(=O)c2ccc(C(=O)Nc3nc(-c4ccccn4)cs3)cc2)CC1 do in these assays?
mHTT-CaM PPI inh: 98*; Pf apPOL inh: -3

What do the screens show for `COc1ccccc1Oc1nc2c(c(=O)n(C)c(=O)n2C)n1Cc1ccc(Br)cc1`?
mHTT-CaM PPI inh: -5; Pf apPOL inh: 0

What do the screens show for `O=C(Cc1ccc(F)cc1)N1CCC2(CC1)NC(=O)N(Cc1ccc(Cl)cc1)C2=O`?
mHTT-CaM PPI inh: 19; Pf apPOL inh: -3

Results for COc1cccc(C2CC(c3cccc(Cl)c3)n3ncnc3N2)c1 (configuration not stated) ?
mHTT-CaM PPI inh: 5; Pf apPOL inh: 1

Results for COc1ccccc1N1COc2cc(C)c(Cl)c(C)c2C1 ?
mHTT-CaM PPI inh: 100*; Pf apPOL inh: -1

Results for COCCn1cc2c3c(cccc31)CN(C(=O)c1cc(F)ccc1F)CC2 ?
mHTT-CaM PPI inh: 26; Pf apPOL inh: -3

How did CCN1c2ccccc2C(=O)NC12CCN(C(=O)NCCc1ccccc1)CC2 do in these assays?
mHTT-CaM PPI inh: -2; Pf apPOL inh: -2

Results for CCOC(=O)c1ccc(Oc2coc3cc(OCC(=O)c4ccc(OC)cc4)ccc3c2=O)cc1 ?
mHTT-CaM PPI inh: -2; Pf apPOL inh: 1

How did COc1cc(/C=C2/SC(=N)NC2=O)ccc1OCc1ccccc1 do in these assays?
mHTT-CaM PPI inh: 28; Pf apPOL inh: 1

How did COCCn1c(-c2ccccc2)cnc1SCC(=O)Nc1ccccc1 do in these assays?
mHTT-CaM PPI inh: 0; Pf apPOL inh: -15

What do the screens show for `NC(=O)Cc1nc2ccccc2[nH]1`?
mHTT-CaM PPI inh: -5; Pf apPOL inh: 97*
